A selection: hits, their analogues and other compounds. The true share with any hit is near 3.6%.
TGFb inhibitor: blocks TGF-b signaling; Potency, µM (highest dose often 46.1 µM), for inactives: at the top dose activity, negative = inhibition, most hits filed as inhibitors; AID 588855; HepG2 CAGA-GFP TGF-b/SMAD3 reporter, GFP fluorescence, 18 h; TGF-beta stimulated, 500 pg/mL final; actives 1.2% (n = 410,000); note: % is set by controls: 0 for no effect and ±100 for the full control effect; nearly all actives have a fitted effect of over 65% in size
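Read-out: total well GFP (ex488/em500-530) summed from mean per-cell fluorescence. Cells: HEPG2 CAGA-GFP, 1% FBS DMEM, 18 h at 37 degrees C with 500 pg/mL final TGF-beta. Unstimulated wells served as the full-inhibition control; stimulated DMSO wells = 0%.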
HepG2 viability: HepG2 cytotoxicity, counter-screen for TGF-b inhibitors. HepG2 CAGA-GFP viability, ATP luminescence, 18 h. Potency, µM (doses to about 46.1 µM), for the others: at the top dose activity change, negative = cytotoxicity, hits mostly cytotoxic. actives 0.76% (n = 410,000). AID 588856
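CellTiter-Glo luminescence gave cytotoxicity after 18 hours at 37 degrees C. The cells were HepG2 CAGA-GFP in 1% FBS DMEM, stimulated with 500 pg/mL TGF-beta after compound addition. %Activity was normalised to no-cell wells (complete cell-killing) and DMSO (no toxicity), and curves were fitted and classified.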
A549 tox: kills or reduces viability of A549 cells in Nrf2 counter-screen | A549 ARE-Fluc cells, CellTiter-Fluor viability, 18-24 h | Potency, µM (titrated, usually from 46 µM), for the others: at the highest dose activity change, negative = cytotoxicity, most hits filed as inhibitors | actives 0.16% (n = 390,000); note: % is set by controls: 0 for no effect and ±100 for the full control effect
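A549 ARE_Fluc cells in 5% FBS OPTI-MEM were exposed to compounds in concentration-response for 18-24 h at 37 deg C. Viability was read by CellTiter-Fluor fluorescence (Ex 405/Em 525) after 30 min, before the luciferase read.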
Nrf2 block: blocks Nrf2 signaling | A549 ARE-Fluc reporter, luciferase luminescence, 18-24 h | Potency, µM (series often up to 46 µM), for inactives: at the top dose activity change, negative = inhibition, hits mostly inhibitors | actives 2.1% (n = 360,000) | AID 504444; note: % is set by controls: 0 for no effect and ±100 for the full control effect; nearly all actives have a fitted effect of over 60% in size
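A549 ARE_Fluc cells, 5000/well, 5% FBS OPTI-MEM; compounds in dose-response, 18-24 h at 37 °C/5% CO2; CellTiter-Fluor viability read (Ex 405/Em 525), then BugLite luciferase luminescence = Nrf2 activity.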
Nrf2 ARE act: activators of Nrf2 (ARE) signaling | AREc32 ARE-luciferase reporter (MCF7-derived line), luminescence, 24 h | Potency, µM (top dose mostly 46.1 µM), inactives show top-dose activation, hits mostly activators | actives 0.31% (n = 410,000); note: % of control where 0% means no effect; nearly all actives have a fitted effect of over 65% in size
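Nrf2 activation is followed as ARE-luciferase induction in the AREc32 line after one day of compound treatment; luminescence is read with Steady-Glo.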
Starred values were filed as active, the others as inactive; u = inconclusive; x = no result shown; ! = not active in a repeat; [ ] = another dose, or the depositor's remark. Calls come from the whole dose curve; as a rule, active = well fitted curve in the direction sought with a large enough effect; inconclusive = small, poorly fitted or top-dose-only effect, or another doubt; inactive = no such curve, though single readings can be large; an effect the other way counts as inactive or inconclusive. Potency is the fitted concentration of half-maximal effect.

SMILES	TGFb inhibitor	HepG2 viability	A549 tox	Nrf2 block	Nrf2 ARE act
COC(=O)C1SCCN1S(=O)(=O)c1ccc(Cl)cc1 (configuration not stated)	8.0%	1.1%	0.7%	-5.4%	-1.0%
Cc1nnc(N/N=C\c2ccc(-c3ccccc3[N+](=O)[O-])o2)n1N	8.91µM*	-105.8%	-11.2%	5.6%	-4.2%
COc1ccccc1CNc1nc(NCc2cccc(OC)c2OC)c2sccc2n1	u	-71.7%	x	x	3.6%[9.22 µM]
Cc1ccc(-c2cn3c(n2)sc2cc(C(=O)NCCCN4CCCCC4)ccc23)cc1	-88.0%	10µM*	-7.8%	u	15.5%
Cc1[nH]n(-c2ccc(Cl)cc2)c(=O)c1C(=O)c1ccccc1	u	-29.4%	u	20.6µM*	3.1%
COc1ccc(OC)c(CCNC(=O)C(C)n2nc(C)c3c(C)n(-c4ccccc4)nc3c2=O)c1 (configuration not stated)	u	-5.8%	-0.3%	-14.2%	0.0%
Cc1ccc2nc(-c3ccc(O)cc3)c(Nc3ccc(Cl)cc3)n2c1	17.8µM*	-82.5%	-27.9%	u	12.4%
Cc1cccc(C(=O)Nc2scc(-c3ccc(Br)cc3)c2C(=O)O)c1	-2.7%	-17.1%	-15.5%	11.6µM*	-0.7%
O=C(NNc1nc2ccc(F)cc2s1)c1cccc(F)c1	12.6µM*	-59.5%	-16.5%	-9.0%	0.2%
CCN1/C(=C\C(=S)Nc2ccccc2)Sc2ccccc21	11.2µM*	-33.1%	u	u	2.3%
Cc1nc2ccccc2c(=O)n1Cc1ccco1	-13.3%	-37.1%	0.0%	-13.9%	4.0%
Cc1ccc(NC(=O)COc2cccc(-n3cnnn3)c2)cc1S(=O)(=O)N1CCOCC1	-8.5%	1.6%	-0.1%	23.1µM*	0.6%
O=C(Nc1ccc2cn[nH]c2c1)c1c(Cl)cccc1Cl	10.0%	7.5%	0.2%	-18.7%	-0.4%
CCCCc1ccc(C(=O)Nc2ccc3nc(N(CC)CC)cc(C)c3c2)cc1	u	-37.2%	-13.7%	5.1%[9.27 µM]	-0.3%
Cn1cnnc1SCC(=O)N1CCN(C(=O)c2ccco2)CC1	3.8%	1.5%	u	-9.6%	2.7%
CN1/C(=C\C(=S)NC(=O)c2cccc(Br)c2)C(C)(C)c2ccccc21	u	-16.5%	-13.5%	20.6µM*	3.0%
COc1ccc(C(=O)C(CN2CCOCC2)c2ccccc2)cc1 (configuration not stated)	u	-89.1%	u	u	u
O=S(=O)(Nc1cc(Cl)ccc1-n1cncn1)c1ccccc1Cl	-1.7%	-13.9%	0.7%	u	-0.3%
CC1=C(C(=O)N(C(C)C)C(C)C)CC(CC(=O)NC2CCCCC2)C(=O)N1Cc1ccc(C(C)(C)C)cc1 (configuration not stated)	u	12.6µM*	x	x	-2.5%
CCNC(=O)Nc1cc(S(=O)(=O)Nc2ccc(OC)cc2)ccc1N1CCOCC1	-20.8%	-16.2%	-15.3%	4.11µM*	0.5%
O=C(O)CCN1C(=O)c2ccc(NC(=O)COc3ccccc3)cc2C1=O	2.5%	12.1%	-2.0%	-14.1%	-0.4%
CCn1nc(C)c(CNC(=O)c2cc(COc3ccc(C)nc3)on2)c1C	0.7%	-10.0%	-3.0%	23.1µM*	0.3%
CC(C)c1nc2sc3ccccc3c(=O)c2c(=O)n1Cc1ccccc1	-9.1%	-12.7%	-7.4%	25.9µM*	0.5%
COc1ccc(S(=O)(=O)N(C)C)cc1NC(=O)C1CCN(c2ncnc3sc(C)c(C)c23)CC1	-16.7%	-25.0%	u	11.6µM*	6.3%
CCOC(=O)c1ccc(-c2ccc(/C=C(\C#N)c3nc4ccc(C)cc4[nH]3)o2)cc1	x	3.16µM*	0.1%	u	15.5%
SMILES	TGFb inhibitor	HepG2 viability	A549 tox	Nrf2 block	Nrf2 ARE act
Cc1ccccc1OCC(=O)Nc1ccc(C)c(S(=O)(=O)N2CCCCCC2)c1	u	-2.2%	-23.2%	23.1µM*	1.0%
COc1ccc(-c2nc(-c3ccccc3)c(-c3ccc(O)cc3)[nH]2)cc1	u	-50.9%	-8.5%	u	-3.0%
COC(=O)c1ccc(NC(=O)CN2C(=O)CSC2=O)cc1	-9.3%	-16.7%	-0.4%	0.8%	0.3%
CN(C)c1ccc(/C=C/c2cc[n+](C)cc2)cc1	52.9%	-24.4%	20.6µM*	4.11µM*	2.9%
CCN(CC)CCN(C(=O)c1ccc(C(=O)c2ccccc2)cc1)c1nc2c(OC)cccc2s1	1.2%	-14.1%	-5.5%	-9.4%	-2.0%
COC(=O)c1ccc2nc(NC(=O)C(C)(C)C)sc2c1	0.0%	-15.4%	-5.3%	4.11µM*	-0.4%
Cc1ccc(S(=O)(=O)NC(CC(=O)O)c2ccc(F)cc2)cc1 (configuration not stated)	-8.8%	-12.0%	-3.1%	0.8%	-0.3%
O=c1cc(C(F)(F)F)[nH]c2ccc(C(F)(F)F)cc12	u	-35.4%	u	20.6µM*	8.1%
CS(=O)(=O)Nc1ccc(C2=NN(C(=O)c3cccc(F)c3)C(c3cccs3)C2)cc1 (configuration not stated)	11.1%	11.8%	u	18.4µM*	3.0%
Cc1ccc(S(=O)(=O)N2CCCCC2)cc1C(=O)N(C)CC(=O)Nc1ccc(Cl)c(C(F)(F)F)c1	2.4%	-5.7%	u	u	-0.6%
Cc1cccnc1NC(=O)CN1C(=O)NC(C)(c2ccc3ccccc3c2)C1=O (configuration not stated)	-7.4%	4.7%	-0.8%	2.5%	-0.6%
COc1cccc(-c2c(C#N)c(N)nc3c2c(C)nn3-c2ccccc2)c1O	1.2%	-6.8%	u	25.9µM*	4.2%
COc1ccccc1C(=O)Nc1ccc2nc(SCC(=O)N(C)c3ccccc3)sc2c1	0.9%	9.5%	-3.6%	0.6%	-0.5%
CS(=O)(=O)c1ccccc1C(=O)Nc1ccccc1Cc1ccccc1	8.1%	-21.5%	4.6%	-5.4%	-0.2%
COc1ccc(CC(=O)Nc2sc3c(c2C(=O)Nc2cccc(Cl)c2)CCCCC3)cc1	u	17.8µM*	-3.4%	-13.7%	-5.4%
COc1ccc([N+](=O)[O-])c(S(=O)(=O)c2ccccc2)n1	3.16µM*	14.1µM*	u	u	-3.5%
Oc1cccc(-c2nc3ncccn3c2Nc2cccc(C(F)(F)F)c2)c1	12.6µM*	-69.2%	-2.5%	8.9%[9.27 µM]	-0.1%
Cc1ccc(S(=O)(=O)Nc2cccnc2)cc1C	-29.0%	14.0%	-3.7%	-0.3%	-0.2%
COc1ccccc1NS(=O)(=O)c1cc(NC(=O)c2cccs2)ccc1N1CCCCC1	u	-21.6%	1.7%	u	2.5%

Assay outcomes from PubChem.
